# IL1B secr inh: inhibitors of inflammasome signaling (IL-1 beta secretion); THP-1 LPS/ATP IL-1B secretion, AlphaLISA, 16 h; active compounds read low; activity change, % at 57.5 µM; 360,000 compounds, 4.7% hits; in the data active = activity change below about -50%; inconclusive = mostly about -30% to -49%
#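 Secreted IL-1B measured by AlphaLISA bead assay after 16 h compound exposure of THP-1 cells; compounds (final up to 57.5 uM) added 1 h before LPS (250 ng/mL) and ATP (1.25 mM) stimulation; lower signal means less secretion.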
# HT1080NT lethal: kills 2HG-producing HT-1080-NT fibrosarcoma cells | Potency, µM (titrated, usually from 46.1 µM), inactives show at the highest dose activity, negative = less viability, actives largely listed as cytotoxic | AID 686970 | 360,000 compounds, 1.6% hits | HT-1080-NT fibrosarcoma viability, CellTiter-Glo ATP luminescence, 48 h;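 note: NT is the 2HG producing partner of a matched IDH1 knockdown line; potency is the fitted concentration of half-maximal effect; 0% = DMSO-treated cells and -100% = media-only wells without cells; nearly all actives have a fitted effect of over 55% in size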
#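 Luminescent CellTiter-Glo readout after 48 hours of compound exposure at 37 degrees C defined viability of HT-1080-NT cells. Activity was normalized to DMSO wells and cell-free media wells; concentration-response curves were fitted and assigned curve classes.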
# DT40 TDP1 CPT: growth inhibition of DT40 Tdp1-/-;hTDP1 cells with camptothecin (screen for TDP1 inhibitors); Potency, µM (highest dose often 46.2 µM), inactives show top-dose activity change, negative = growth inhibition, most hits filed as inhibitors; 420,000 compounds, 12% hits; chicken DT40 Tdp1-/-;hTDP1 cells + 20 nM CPT, ATP luminescence, 48 h; note: potency is the fitted concentration of half-maximal effect; nearly all actives have a fitted effect of over 55% in size
#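 Chicken DT40 Tdp1-/- cells stably complemented with human TDP1 were seeded at 400 cells/well in medium containing 20 nM camptothecin, exposed to pin-transferred compounds, and grown at 37 °C for at least 48 hr. Viability was read as ATP luminescence.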
# TDP1 cell noCPT: qHTS for Inhibitors of human tyrosyl-DNA phosphodiesterase 1 (TDP1): qHTS in cells in absence of CPT; 420,000 compounds, 15% hits; Potency, µM (titrated, usually from 46.2 µM), inactives show at the top dose activity change, negative = growth inhibition, usual class: inhibitors; DT40 Tdp1-/- hTDP1 cells, no CPT, ATP luminescence, 48 h; note: potency is the fitted concentration of half-maximal effect; nearly all actives have a fitted effect of over 55% in size
#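 Growth of hTDP1-complemented DT40 Tdp1-knockout cells is measured by ATP luminescence after at least 48 hr compound exposure at 37 °C, with DMSO substituting for the 20 nM CPT used in the parallel screen.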
# HT1080 IDH1KD tx: kills HT-1080 cells with IDH1 knockdown; HT-1080 IDH1 knockdown viability, ATP luminescence, 48 h; Potency, µM (doses to about 46.1 µM), for the others: top-dose activity, negative = toxicity, hits mostly cytotoxic; 360,000 compounds, 2% hits; AID 686971;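 note: potency is the fitted concentration of half-maximal effect; 0% = DMSO wells and -100% = cell-free medium wells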
#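 Knockdown cells (IDH1KD HT-1080) received compounds 2 h after plating at 750 cells/well and were kept 48 h at 37 °C in 5% FBS RPMI. A CellTiter-Glo luminescence read gave % activity for curve fitting.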
# * = called active by the depositor; i = inactive; ? = inconclusive; · = no result given; ! = a repeat was not active; [ ] = dose if it differs, or a comment. Sampled rows, rich in hits. Any-hit rate of the full collection: about 19%. Unless noted, calls come from the whole dose curve; as a rule, active = well fitted curve in the direction sought with a large enough effect; inconclusive = small, poorly fitted or top-dose-only effect, or another doubt; inactive = no such curve, though single readings can be large; an effect the other way counts as inactive or inconclusive. Unless noted, % is set by controls: 0 for no effect and ±100 for the full control effect.
SMILES,IL1B secr inh,HT1080NT lethal,DT40 TDP1 CPT,TDP1 cell noCPT,HT1080 IDH1KD tx
Cc1ccc(CNC(=O)c2cc(-c3ccccc3C)nn2CC2CC(c3cccnc3)=NO2)cc1 (configuration not stated),-4.5,4.3%,?,20.6µM*,3.7%
CCOc1ccc(NS(=O)(=O)c2cc(OC)ccc2OC)cc1,13.6,-2.0%,-18.4%,?,?
O=C(NCc1ccc2c(c1)OCO2)c1n[nH]c(=O)c2ccccc12,-2.8,-19.8%,?,?,-13.1%
CC(=O)Nc1ccc(S(=O)(=O)N(C)CC(=O)Nc2ccc(F)c(F)c2F)cc1,6.3,-2.0%,?,-7.1%,0.9%
COc1ccc([N+](=O)[O-])cc1NC(=S)NC(NC(=O)C(c1ccccc1)c1ccccc1)C(Cl)(Cl)Cl (configuration not stated),-10.5,?,?,?,5.8µM*
Cc1cc(NC(=O)CN2C(=O)c3cccnc3Sc3ccccc32)ccc1Br,·,·,?,23.1µM*,·
COC(=O)c1ccc(C(C(=O)NC2CCCCC2)N(Cc2ccc(F)cc2)C(=O)Cc2cccs2)cc1 (configuration not stated),-7.6,-4.1%,9.2µM*,11.6µM*,-28.5%
Cc1cc(C)cc(N2C(=O)CS(=O)(=O)C23C(=O)N(Cc2ccc(F)cc2)c2ccc(C)cc23)c1 (configuration not stated),·,·,18.4µM*,20.6µM*,·
CCn1c(SCC(=O)Nc2nc(-c3ccccc3)cs2)nnc1-c1ccccc1,-62.7*,?,?,?,?
CCOc1ccc(NC(=S)NC(=O)c2c(Cl)cnn2CC)c([N+](=O)[O-])c1,-15.1,7.3%,3.5%,-3.6%,4.4%
Cc1ccc(/C=C2\CCC3=C2OC(N)=C(C#N)C3c2ccc(C)cc2)cc1 (configuration not stated),-69.9*,-5.1%,4.61µM*,6.51µM*,13.3%
c1ccc2sc(N3CCCN(Cc4nc(-c5cnccn5)no4)CC3)nc2c1,-3.2,-2.1%,-29.2%,?,-7.2%
Cc1ccc(CS(=O)(=O)c2ccc(C(=O)N3CCCCC3)cc2[N+](=O)[O-])cc1,-11.5,-0.9%,?,?,-9.2%
COc1ccc(-n2c(=O)c3ccc(C(=O)NCc4ccc(C)cc4)cc3n(Cc3ccc(F)cc3Cl)c2=O)cc1,·,·,5.6%,-0.4%,·
OC(CN1CCOCC1)CN(c1ccccc1)c1ccccc1 (configuration not stated),18.4,3.8%,?,11.6µM*,1.6%
COc1ccc(-c2nc3cc(C)ccn3c2NC(=O)c2ccccc2OC)cc1,47.9,?,?,?,?
COc1ccc(-c2nc3n(n2)C(c2ccccc2OC)C(C(=O)Nc2cccnc2)=C(C)N3)cc1 (configuration not stated),·,·,-16.4%,?,·
COC(=O)c1cnc2c(c(C)nn2C)c1OC,·,2.4%,2.9%,-25.1%,4.5%
Cc1nn(-c2ccccn2)c2c1C(c1ccccc1Cl)C1=C(N2)c2ccccc2C1=O (configuration not stated),-13.9,5.0%,6.51µM*,4.61µM*,12.9%
COc1ccc(S(=O)(=O)N2CCOCC2)cc1NC(=O)c1ccc(SC)cc1OC,?,19.6%,?,?,20.8%
CCOC(=O)c1ccc(NC(=O)c2cnn(-c3ccc(C)cc3C)c2C2CCN(C(=O)OC(C)(C)C)CC2)cc1,·,·,?,16.4µM*,·
COc1ccc(CCCNC(=O)C2(C)Cc3c(-c4cccc(C(N)=O)c4)ccnc3O2)cc1 (configuration not stated),18.3,?,?,?,?
CCn1c(Cn2nnc(-c3ccccc3)n2)nnc1SCc1ccc(Cl)c(Cl)c1,-0.7,?,20.6µM*,23.1µM*,?
COc1ccccc1NS(=O)(=O)c1cc(NC(=O)CN2C(=O)NC3(CCCC3)C2=O)ccc1C,-13.3,-3.2%,2.2%,-19.6%,2.6%
CCc1ccc(Sc2cc(C(=O)NCc3ccccc3OC)c3ccccc3n2)cc1,·,·,20.6µM*,18.4µM*,·
SMILES,IL1B secr inh,HT1080NT lethal,DT40 TDP1 CPT,TDP1 cell noCPT,HT1080 IDH1KD tx
O=C(Nc1ccc(Cl)cc1)Nc1ccc(Br)cn1,-14.3,?,18.4µM*,18.4µM*,15.7%
COc1ccccc1-c1cnc(C(O)c2ccccc2)[nH]1 (configuration not stated),-3.5,-7.5%,-25.9%,?,?
Cc1ccn2c(Nc3ccccc3)c(-c3c[nH]c4ccccc34)nc2c1,·,·,16.4µM*,?,·
CC(=O)Nc1cc(-c2ccc(CO)cc2)cn2c(-c3cccc(C(F)(F)F)c3)cnc12,-27.1,-29.1%,18.4µM*,23.1µM*,?
CN(N=O)c1ccc(/C=C2\C=Cc3ccccc32)cc1,·,·,2.2%,-27.7%,·
COC(=O)N/N=C/c1cc([N+](=O)[O-])cc(Br)c1O,0.0,-28.8%,-29.4%,?,-7.4%
C/C(=N/NC(=O)CN1CCN(S(=O)(=O)c2ccc(C)cc2)CC1)c1cccc(O)c1,-8.0,-0.6%,5.2%,5.4%,22.3%
Cc1ccc(Cn2ncc3c(NN)ncnc32)cc1,0.0,-22.7%,?,?,-20.3%
COCCCNC(=O)c1ccc(CSc2nc3cccnc3n2Cc2ccc(OC)cc2)cc1,·,·,23.1µM*,16.4µM*,·
CC(Oc1ccc(Br)cc1)C(=O)NCc1ccccn1 (configuration not stated),-29.5,-2.9%,18.3%,-7.4%,9.7%
CCN(C(=O)COc1ccc(C(C)=O)cc1)c1cccc2ccccc12,?,-14.0%,14.6µM*,?,-1.1%
Cc1ccc(C)c(S(=O)(=O)NCc2ccc(C(=O)N3CCCCC3C)cc2)c1 (configuration not stated),-9.6,-7.6%[9.24 µM],?,23.1µM*,-1.3%
O=C1C=C(c2ccc(Cl)c(C(F)(F)F)c2)C[C@@H](c2ccc(Cl)cc2)C1,-22.3,-14.2%,?,?,-1.5%
COc1ccc(F)cc1-c1cc(NC=O)c2ncc(-c3cc(OC)c(OC)c(OC)c3)n2c1,121.3,?,2.31µM*,3.26µM*,?
O=C(CC1N=C2c3ccccc3N=C(SCC(=O)Nc3ccc(F)cc3)N2C1=O)NCc1ccc2c(c1)OCO2 (configuration not stated),·,·,?,-20.4%,·
CCc1ccc(OCc2n[nH]c(=S)n2C(C)CCCC(C)C)cc1 (configuration not stated),-9.0,-11.6%,?,?,-26.0%
CC(C)Oc1cccc(C(=O)C2CCCN(C(=O)CCn3cnnn3)C2)c1 (configuration not stated),33.8,2.2%,-5.4%,-26.7%,4.1%

# High-throughput results as filed in PubChem.
